Data as given in PubChem BioAssay (NCI).
Compounds without any hit were thinned out: in the full panel of roughly 79,000, 15% have a hit. No stated cut-off is given here; in the data, active means growth inhibition above about 70%; inactive means the rest.

What was measured:
[1] = NCI Yeast Anticancer Drug Screen. Data for the rad50 strain (AID 155);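 further: 0% = growth of vehicle-only cultures of the same strain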; settings: S. cerevisiae rad50 strain growth inhibition; at 50.0 µM; stronger effect = higher value
How it was run: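 Yeast carrying a defined DNA repair defect were exposed to test compounds, and growth was compared with vehicle-treated controls to give percent inhibition.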

[2] = NCI Yeast Anticancer Drug Screen. Data for the mec2-1 strain (AID 157); settings: S. cerevisiae mec2-1 strain, at 50.0 µM, stronger effect = higher value
How it was run: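 Growth inhibition is read against vehicle-treated controls after compound exposure of the mec2-1 yeast strain, which is defective in DNA damage repair or cell cycle control.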

[3] = NCI Yeast Anticancer Drug Screen. Data for the sgs1 mgt1 strain (AID 161);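 further: 0% = growth of cultures given vehicle only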; settings: S. cerevisiae sgs1 mgt1 strain, at 50.0 µM, stronger effect = higher value
How it was run: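 Growth of a repair-deficient yeast mutant was monitored after compound treatment and expressed as inhibition relative to vehicle-treated cultures.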

[4] = NCI Yeast Anticancer Drug Screen. Data for the cln2 rad14 strain (AID 165);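 further: 0% = growth equal to vehicle treated cultures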; settings: S. cerevisiae cln2 rad14 strain, at 50.0 µM, stronger effect = higher value
How it was run: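 Growth inhibition, relative to vehicle-treated controls, is the read-out. The test organism is a yeast strain with defined genetic alterations, cln2 rad14.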

[5] = NCI Yeast Anticancer Drug Screen. Data for the bub3 strain (AID 167); settings: S. cerevisiae bub3 mutant strain, at 50.0 µM, stronger effect = higher value
How it was run: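 Compounds were applied to a genetically altered yeast strain carrying a cell-cycle control defect. Growth inhibition was scored against vehicle-treated controls.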

[6] = NCI Yeast Anticancer Drug Screen. Data for the mlh1 rad18 strain (AID 175); settings: S. cerevisiae mlh1 rad18 strain growth inhibition; at 50.0 µM; stronger effect = higher value
How it was run: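 Cells of a genetically altered yeast strain, deficient in DNA damage repair, were treated with compound. Their growth was then compared with that of vehicle-treated cultures to give inhibition.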

Measured: growth inhibition

CCN(CC)C(=O)C(C)=O
inactive: [1] 8.55% | [2] 1.6% | [3] -12.4% | [4] 12.9% | [5] 1.2% | [6] 12.9%

OCCN(CCO)c1ncnc2c1ncn2Cc1ccccc1
inactive: [1] -7.15% | [2] -7.5% | [3] -7.05% | [4] -42.2% | [5] 8.15% | [6] -20.2%

CCCC(=O)OC(C)COc1ccccc1 (stereo not given)
inactive: [1] 31.4% | [2] 5.8% | [3] 21.3% | [4] -21.4% | [5] 13.4% | [6] 22.4%

COc1ccc2c(C(=O)O)cc3c4ccccc4ncc3c2c1
inactive: [1] 9.4% | [2] 6.65% | [3] -6.75% | [4] 26.9% | [5] -17.9% | [6] -13.2%

CCOC(=O)CC1(O)Oc2cc3c(cc2C(c2cc(OC)c(OC)c(OC)c2)C1C(=O)OCC)OCO3 (stereo not given)
inactive: [1] -0.75% | [2] -5.9% | [3] -21.6% | [4] -0.55% | [5] -1.45% | [6] 10.2%

CC(C)(NC(=O)c1cc(Cl)c2ccccc2c1O)C(=O)O
inactive: [1] 4.4% | [2] 2.8% | [3] 27.7% | [4] 22.9% | [5] 8.6% | [6] 17.7%

CC1(C)C=Cc2c(ccc3[nH]c4occc4c(=O)c23)O1
inactive: [1] 23.4% | [2] -21.8% | [3] -16.8% | [4] 14.2% | [5] 11.4% | [6] -0.3%

COc1cccc(NC(N)=O)c1
inactive: [1] -15.5% | [2] -14.2% | [3] -9.3% | [4] -9.5% | [5] -10.1% | [6] -19.4%

CC1(C)C=Cc2c(ccc(C(=O)Cc3ccccc3)c2O)O1
inactive: [1] 24.1% | [2] 17.4% | [3] 26.4% | [4] -8.1% | [5] 16% | [6] 23.1%

Cc1ccccc1C(c1ccccc1C)c1ccccc1C
inactive: [1] -10.8% | [2] 1% | [3] -10.8% | [4] -15.6% | [5] 1.25% | [6] -19.6%

N#CC(OC(=O)c1ccccc1)C(OC(=O)c1ccccc1)C(COC(=O)c1ccccc1)OC(=O)c1ccccc1 (stereo not given)
inactive: [1] -38.9% | [2] 6.3% | [3] 9.95% | [4] 20.5% | [5] -10.5% | [6] 26.6%

Clc1c(Cl)c(CBr)c(Cl)c(-c2c(Cl)c(Cl)c(Cl)c(CBr)c2Cl)c1Cl
inactive: [1] 2.15% | [2] -4.1% | [3] -2.55% | [4] -25.7% | [5] 2.45% | [6] -1.1%

C=Nc1ccc([N+](=O)[O-])c(N=C)c1
inactive: [1] -2.85% | [2] -0.25% | [3] -9.7% | [4] -18% | [5] 2.7% | [6] 5.15%

CC1CC(C)NC(=O)N1 (stereo not given)
inactive: [1] -13% | [2] 13.5% | [3] -13.9% | [4] 16.1% | [5] 15.8% | [6] 0.4%

COc1ccc(NC(=O)CN)cc1
inactive: [1] 1.3% | [2] -9.9% | [3] 0.2% | [4] -2.55% | [5] 7.6% | [6] 0.7%

CC(=O)CC(SCCSCCSC(CC(C)=O)c1ccccc1)c1ccccc1 (stereo not given)
inactive: [1] 6.9% | [2] -3.65% | [3] 5.05% | [4] 17.1% | [5] 3.95% | [6] 14.7%

COC(=O)c1cncc(C(=O)OC)c1
inactive: [1] -3.9% | [2] -12% | [3] 2.75% | [4] -2.35% | [5] 1.95% | [6] 12.8%

O=C1COCC(=O)N1
inactive: [1] 7.35% | [2] -22% | [3] 8.85% | [4] -1.95% | [5] 0.05% | [6] -0.2%

COc1cc2c(cc1OC)C[N+]1(C)CCc3cc(OC)c(OC)cc3C1C2 (stereo not given)
inactive: [1] -16% | [2] -30.9% | [3] -9.9% | [4] 9.1% | [5] -8% | [6] -5.55%

O=[N+]([O-])c1cc(/C=N\NS(=O)(=O)c2ccc(Cl)cc2)c(O)c([N+](=O)[O-])c1
inactive: [1] 26.9% | [2] 7.2% | [3] 3.9% | [4] -1.35% | [5] 8.75% | [6] 8.6%
